pPAFAH FP inh: inhibitors of human plasma PAF acetylhydrolase (pPAFAH) | recombinant pPAFAH, FP-rhodamine probe fluorescence polarization | hit rate 1.5% among 330,000 | inhibition, % at 3.39 µM;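 active = inhibition above the mean inhibition across the screen plus 3 SD, cut at about 25% in these data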;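 also: inhibitors block binding of the rhodamine activity-based probe so polarization drops; 0% = enzyme with DMSO and 100% = wells lacking pPAFAH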
PAFAH1B2 FP inh: inhibitors of human PAFAH1B2. AID 492953. recombinant PAFAH1B2, FP-rhodamine activity probe, fluorescence polarization. hit rate 1.2% among 340,000. inhibition, % at 3.39 µM;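 active = inhibition above the mean of all tested compounds plus 3 SD, cut at about 24% in these data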;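 also: 0% = enzyme with DMSO and 100% = wells lacking PAFAH1B2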
Target sequence (P68402 whole entry, looked up): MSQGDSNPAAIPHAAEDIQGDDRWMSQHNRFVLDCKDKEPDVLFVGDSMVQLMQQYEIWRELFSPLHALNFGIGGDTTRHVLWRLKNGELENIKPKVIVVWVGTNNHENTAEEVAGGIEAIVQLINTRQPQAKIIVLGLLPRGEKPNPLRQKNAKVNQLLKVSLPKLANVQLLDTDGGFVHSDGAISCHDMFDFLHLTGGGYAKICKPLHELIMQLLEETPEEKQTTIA
PAFAH2 FP inh: inhibitors of human PAFAH2; AID 492956; recombinant PAFAH2, FP-rhodamine activity probe, fluorescence polarization; Q99487; hit rate 0.99% among 340,000; inhibition, % at 3.39 µM;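 active = inhibition above the mean over all tested compounds plus 3 SD, cut at about 30% in these data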;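 also: inhibitors block probe labeling of enzyme so polarization drops; 0% = enzyme with DMSO and 100% = wells lacking PAFAH2 protein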
PP1 counter: counter-screen for PP5 inhibitors: inhibitors of human PP1-alpha. purified PP1alpha, OMFP fluorescence. inhibition, % at 6.7 µM. P62136. hit rate 0.9% among 320,000;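 active = inhibition above the mean inhibition of all tested compounds plus 3 SD, computed separately for each screening campaign, cut at about 15% in these data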
PP5 inh: PP5 (human) phosphatase inhibition | hit rate 0.18% among 320,000 | AID 1987 | P53041 | inhibition, % at 6.7 µM | purified PP5c, OMFP substrate fluorescence;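 active = inhibition above the campaign's mean inhibition across all tested compounds plus 3 SD, cut at about 9.5% in these data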;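 also: 0% = DMSO only and 100% = 100 µM cantharidin control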
PAFAH1B3 FP inh: inhibitors of human PAFAH1B3; Q15102; recombinant PAFAH1B3, FP-rhodamine probe, fluorescence polarization; inhibition, % at 3.39 µM; hit rate 0.28% among 340,000; AID 492972;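 active = inhibition above the screen-wide average of all tested compounds plus 3 SD, cut at about 25% in these data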;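 also: 0% = enzyme with DMSO only and 100% = wells lacking PAFAH1B3 protein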
Target sequence (Q15102 whole entry, looked up): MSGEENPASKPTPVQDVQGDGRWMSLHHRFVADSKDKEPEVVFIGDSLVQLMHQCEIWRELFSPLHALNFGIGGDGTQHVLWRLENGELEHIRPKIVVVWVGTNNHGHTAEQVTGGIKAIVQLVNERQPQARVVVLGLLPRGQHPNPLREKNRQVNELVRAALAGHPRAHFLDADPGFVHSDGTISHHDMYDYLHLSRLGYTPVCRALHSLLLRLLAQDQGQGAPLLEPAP
* marks the source's active call; other numbers are inactive results; x = no result given. Sampled rows, rich in hits. Any-hit rate of the full collection: about 3.4%.

SMILES | pPAFAH FP inh | PAFAH1B2 FP inh | PAFAH2 FP inh | PP1 counter | PP5 inh | PAFAH1B3 FP inh
CCOc1ccc(CCNC(=O)CCc2nnc3ccc(N4CCCCC4)nn23)cc1OCC | 1 | 5 | 5 | 0 | 2 | 4
COc1ccc(NC(=O)CCN2CCN(S(=O)(=O)c3ccc(Br)cc3)CC2)cc1 | 8 | 21 | 1 | 2 | 0 | -3
Cc1ccc(S(=O)(=O)N[C@@H](Cc2ccccc2)C(=O)N2CCC(C(=O)N[C@@H](CC(C)C)C(=O)O)CC2)cc1 | 2 | 6 | 0 | -4 | -1 | 7
COc1cccc(-c2nnc(Nc3nc4c(F)cccc4s3)o2)c1 | 29* | 14 | 25 | 5 | 0 | 9
COc1cc(SC)ccc1C(=O)OCC(=O)NC1CC1 | 3 | 5 | 4 | 0 | -1 | 9
O=C(CCNC(=O)c1ccc(Br)cc1)Nc1ccc(S(=O)(=O)Nc2ncccn2)cc1 | 28* | 2 | 7 | -3 | -2 | 5
O=C(Cn1cnc(S(=O)(=O)N2CCCC2)c1)Nc1cccc(F)c1 | 7 | 7 | -5 | -2 | 2 | 5
CCN(CC(=O)NCc1ccc(Cl)cc1)C(=O)/C=C/c1ccccc1 | 6 | 27* | 2 | -3 | 3 | 6
O=C(NNC(=O)c1ccc(F)cc1F)c1ccc(-n2cnnn2)cc1 | 0 | 2 | -6 | 0 | 1 | 8
N#C/C(=C/c1ccco1)C(N)=S | 33* | 14 | 34* | 1 | 3 | 17
COc1ccc2oc(=O)c(-c3csc(Nc4cccc(O)c4)n3)cc2c1 | 23 | 40* | -2 | 1 | 8 | 29*
O=C(O/N=C1/CCSc2ccccc21)c1ccccc1 | 0 | 18 | 41* | 1 | 4 | 4
COC(=O)CSc1nnc(SCc2ccc(Cl)cc2)s1 | 6 | 31* | 6 | 2 | 0 | 3
O=C(O)c1cccc(NC(=S)N/N=C/c2ccccc2OCc2ccc(Br)cc2)c1 | 10 | 9 | -39 | 17* | -4 | 2
CC(CCc1ccccc1)NC(=O)C(=O)Nc1ccccc1 (configuration not stated) | -2 | 3 | 1 | -5 | -1 | -5
O=C(COC(=O)C12CC3CC(CC(C3)C1)C2)NNC(=O)c1ccccc1 | 1 | 40* | 3 | x | x | 6
Cc1ccc(NS(=O)(=O)c2ccc(CCC(=O)NCCO)cc2)cc1 | 25* | 1 | 4 | -2 | -2 | 1
COc1cccc2c1C(=O)CC1C2CCC2CC(=O)CCC21C (configuration not stated) | 2 | 2 | 6 | 2 | 2 | 3
COc1ccc(S(=O)(=O)Nc2ccccc2)cc1 | 18 | 6 | 13 | -4 | 3 | 7
CC(C)(C)[C@@H]1COC(=O)[C@H](Cc2ccc(F)cc2)C/C=C\C[C@H](CC(=O)N(CCO)Cc2ccccc2)C(=O)N1 | 3 | 30* | 3 | x | x | 5
O=C(CCl)NCCN1C(=O)S/C(=C\c2cccnc2)C1=O | -1 | -7 | -1 | 0 | 1 | -2
COc1cc(C(C)=O)ccc1OCC(=O)Nc1ccc(C)c(S(=O)(=O)N2CCCCCC2)c1 | 1 | 6 | 1 | 4 | -2 | -1
O=c1[nH]c2ccc(S(=O)(=O)Nc3ccc(Cl)cc3)cc2o1 | x | 54* | 6 | x | x | 9
CN(C)CCO[C@@H](c1ccc(Cl)cc1)c1ccccn1 | 27* | -1 | -2 | -1 | -1 | 5
Oc1ccc(/C=N/N2CCN(C3c4ccccc4-c4ccccc43)CC2)cc1O | 33* | 1 | -6 | 8 | 2 | -2
SMILES | pPAFAH FP inh | PAFAH1B2 FP inh | PAFAH2 FP inh | PP1 counter | PP5 inh | PAFAH1B3 FP inh
O=C(COC(=O)C12CC3CC(CC(Cl)(C3)C1)C2)Nc1ccccc1 | 5 | 35* | 60* | x | x | 8
Cc1cccc(N2CC(C(=O)Nc3nnc(SCC(=O)Nc4nccs4)s3)CC2=O)c1 (configuration not stated) | 4 | -12 | -28 | -1 | 3 | -23
Cc1ccc(SC[C@H](C)CN2CC[C@H](C(C)(C)C)CCC2=O)cc1 | 0 | 10 | -3 | 5 | 2 | 6
Cc1ccc(-c2sc(C(=O)NN)c(C)c2C#N)cc1 | 9 | 7 | 5 | -1 | 1 | -3
CC1(c2ccc(C#N)cc2)NC(=O)N(CC(=O)Nc2cc(S(=O)(=O)N3CCOCC3)ccc2Cl)C1=O (configuration not stated) | 2 | 0 | 0 | 8 | 2 | 0
COCCn1c(=S)[nH]c2sc3c(c2c1=O)CCC(C)C3 (configuration not stated) | 8 | 6 | 19 | 3 | 1 | 4
Cc1nonc1CN(C)C(=O)c1cc(COc2ccc(F)cc2Cl)on1 | 26* | -6 | -6 | -2 | 4 | 14
O=[N+]([O-])c1cccc(-c2nc(-c3cccs3)c(-c3cccs3)[nH]2)c1 | 28* | 6 | -3 | 9 | 6 | 22
COc1cccc(-c2nc3c(c(=O)[nH]c(=O)n3Cc3ccccc3)n2CCO)c1OC(F)F | -3 | 6 | -8 | -1 | 2 | 3
CC(C)(C)c1ccc(NC(=O)N2CCCN(c3ccc([N+](=O)[O-])cn3)CC2)cc1 | 6 | 25* | 4 | 1 | 0 | 1
CCC(C)NC(=O)CCc1nnc2ccc(N3CCC(C)CC3)nn12 (configuration not stated) | 2 | 4 | -3 | -3 | 1 | 0
NS(=O)(=O)c1ccc(NC(=O)CSc2nnc(Cc3cccs3)n2-c2ccccc2)cc1 | 6 | 0 | -4 | 0 | -1 | 3
CN(CC(=O)Nc1cccc(F)c1)C(=O)c1ccccc1Cc1ccccc1 | -6 | 1 | -3 | 0 | 3 | 11
CCN1CCN(S(=O)(=O)c2ccc(Cl)c(C(=O)NC3CC3)c2)CC1 | -1 | 24* | 5 | -3 | 0 | 9
O=C(COc1ccc(Cl)cc1)NNC(=O)C(=O)N1CCCCC1 | 5 | 31* | 1 | -2 | 3 | 0
O=S(=O)(NCCC1=CCCCC1)c1cccc(S(=O)(=O)N2CCOCC2)c1 | 30* | 10 | -3 | -3 | 2 | 3
O=C(c1ccc(S(=O)(=O)Nc2ccccc2)cc1)N1CCCC(C(F)(F)F)C1 (configuration not stated) | 28* | 1 | 3 | 0 | 1 | -2
COc1ccc(Nc2nccc(-c3cccc(N)c3)n2)cc1 | 5 | 4 | 3 | -1 | 2 | -1

High-throughput results from PubChem BioAssay.
